Data taken from PubChem BioAssay (NCATS).
“And” between values parts separate entries of the source, which are not always exact repeats. Equal values may be shown once. Results filed as inconclusive are left out. The source made the active and inactive calls. Unless noted, calls follow the shape of the dose curve; as a rule, active = well fitted curve in the direction sought with a large enough effect; inconclusive = small, poorly fitted or top-dose-only effect, or another doubt; inactive = no such curve, though single readings can be large; an effect the other way counts as inactive or inconclusive.

How the values were obtained:
[1] = Stat Signaling Pathway (AID 446; active = well fitted curve in either direction with a large enough effect, not every such curve was filed as active;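 also: ME-180 cervical cancer cells given 40 pM IL-6 alongside compound; SIE-controlled beta-lactamase reporter measured as 460/530 nm FRET emission ratio; % is scaled to controls: 0 for no effect and ±100 for the full control effect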); settings: ME-180 SIE beta-lactamase reporter, IL-6 stimulated, 5 h
Outline: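 ME-180 cells carrying a SIE-driven beta-lactamase reporter are stimulated with 40 pM IL-6 for 5 h at 37C in the presence of compound. The 460/530 nm FRET substrate ratio is read after 2.5 h at RT. Data are normalised to 300 pM IL-6 and to 125 nM JAK inhibitor controls.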

[2] = molecular target: Glucocorticoid receptor (Homo sapiens) (UniProt P04150); assay: GR-GFP Redistribution (AID 450;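 active = compounds whose dose series gives a full or clear partial fitted curve of increased nuclear translocation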; also: potency is read from the fitted curve at half-maximal effect); settings: U2OS GR-GFP nuclear translocation, laser cytometry, 2 h
[3] = molecular target: Glucocorticoid receptor (Homo sapiens) (UniProt P04150); assay: GR-EFC Redistribution (AID 451; calls by dose curve; also: potency is read from the fitted curve at half-maximal effect); settings: CHO-K1 GR-EFC translocation, beta-gal luminescence, 2 h
Outline: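 Translocation of GR-ED fusion to nuclear EA restores b-gal, read by luminescence after 1 h room-temperature detection. Engineered CHO-K1 biosensor cells, 1,000/well, exposed 2 h at 37 C to titrations up to 46 uM final.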

[4] = molecular target: 3',5'-cyclic-AMP phosphodiesterase 4B (Homo sapiens) (UniProt Q07343); assay: qHTS Assay for Inhibitors of PDE-IV (AID 607; active = well fitted activation curve with a large enough effect in the main read-out, with a control signal flat, not every such curve was filed as active; also: % of control where 0% means no effect); settings: HEK293 ACTOne CNG channel cells, membrane potential fluorescence; series mostly up to 22.9 µM
Outline: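 HEK293 ACTOne cells with CNG channel (1000/well), endogenous PDE4; membrane potential dye, compounds up to 22.9 uM final. Fluorescence Ex 535/Em 590; RO 20-1724 (100 uM final) as reference.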

[5] = molecular target: Mitogen-activated protein kinase 10 (Mus musculus) (UniProt Q61831); assay: JNK3 AlphaScreen Assay (AID 530; active = well fitted curve in either direction with a large enough effect, not every such curve was filed as active;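 also: kinase came from lysate of stimulated human HepG2 cells; signal reports phosphorylation of biotinylated GST-cJun 1-79 at Ser73 with 10 µM ATP; % is scaled to controls: 0 for no effect and ±100 for the full control effect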); settings: JNK3 lysate, c-Jun phosphorylation; series mostly up to 25.6 µM
Outline: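 Room-temperature AlphaScreen kinase assay; pre-activated HepG2 lysate as JNK3 source, biotin-GST-cJun(1-79) substrate, 10 uM ATP, compound 15 min preincubation.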

[6] = Cell Viability - N2a (AID 540); settings: N2a mouse neuroblastoma cell viability; activity change, negative = cytotoxicity: at 92.2 µM (top of the series); also: nearly all actives have a fitted effect of over 45% in size; also: potency is read from the fitted curve at half-maximal effect;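 as to activity change, negative = cytotoxicity: plate controls were DMSO alone for no effect and tamoxifen control for full effect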
Outline: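 First, 1500 N2a cells per well incubate 5 hr at 37 °C; next, compounds are added and incubated 40 hr at 37 °C; finally CellTiter-Glo is added and luminescence read after 20 min, with AC50 derived by Hill modeling.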

[7] = Cell Viability - NIH 3T3 (AID 541); settings: NIH 3T3 cell viability, qHTS; activity change, negative = cytotoxicity: at 92.2 µM (top of the series);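 also: cells exposed to compound for 40 hours; nearly all actives have a fitted effect of over 25% in size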; also: potency is read from the fitted curve at half-maximal effect;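 as to activity change, negative = cytotoxicity: plate controls were DMSO alone for no effect and tamoxifen positive control for full effect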
Outline: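 AC50 values reflect concentration-dependent loss of intracellular ATP in NIH 3T3 cells after 40 hr treatment in complete culture medium, quantified by luciferase-based luminescence.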

[8] = Cell Viability - HUV-EC-C (AID 542); settings: HUV-EC-C endothelial cell viability, qHTS; series mostly up to 92.2 µM;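 also: cells exposed to compound for 40 hours; nearly all actives have a fitted effect of over 35% in size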; also: potency is read from the fitted curve at half-maximal effect; as to activity change, negative = cytotoxicity: % is scaled to controls: 0 for no effect and ±100 for the full control effect
Outline: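 Decrease in cellular ATP, quantified by luciferase luminescence, reflects toxicity in normal human vascular endothelial HUV-EC-C cells given compound for 40 hr in complete culture medium. Values are AC50s from concentration-response curves.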

[9] = Cell Viability - SH-SY5Y (AID 544); settings: SH-SY5Y neuroblastoma cell viability; viability change, negative = cytotoxic: at 92.2 µM (top of the series);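 also: cells exposed to compound for 40 hours; nearly all actives have a fitted effect of over 55% in size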; also: potency is read from the fitted curve at half-maximal effect
Outline: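 Cytotoxicity is scored as a concentration-dependent fall in intracellular ATP in human SH-SY5Y cells treated 40 hr in complete culture medium. Potency is expressed as AC50 from a Hill equation fit.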

[10] = Cell Viability - Renal Proximal Tubule (AID 545); settings: renal proximal tubule cells viability, primary cells of rat origin; activity change, negative = cytotoxicity: at 91.7 µM (top of the series);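 also: cells exposed to compound for 40 hours; nearly all actives have a fitted effect of over 40% in size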; also: potency is read from the fitted curve at half-maximal effect
Outline: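 Luminescent ATP signal (CellTiter-Glo) served as the viability read-out after 40 hr compound exposure of freshly isolated rat proximal tubule cells at 37 °C. Concentration-dependent ATP loss was fitted with the Hill equation to give AC50.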

[11] = Cell Viability - Mesenchymal (AID 546); settings: mesenchymal cells viability, qHTS; activity change, negative = cytotoxicity: at 91.7 µM (top of the series);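 also: cells exposed to compound for 40 hours before reading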; also: potency is read from the fitted curve at half-maximal effect
Outline: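 AC50 values reflect the drop in intracellular ATP in a human kidney mesenchymal line derived from normal glomeruli. Treatment lasts 40 hr at 37 °C in complete medium, and the signal comes from CellTiter-Glo luminescence.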

[12] = Cellular Toxicity (caspase-3) HepG2 (AID 654); settings: HepG2 caspase-3 activation, luminescence; series mostly up to 92.2 µM;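 also: cells exposed to compound for 16 hours before reading; 0% = DMSO alone and 100% = caspase signal from 100 µM tamoxifen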
Outline: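 qHTS, HepG2, 1500 cells/well, complete medium; cpd 16 h 37 °C; Caspase-Glo 3/7, 20 min RT; lum. Norm: DMSO vs 100 uM tamoxifen; AC50 Hill fit.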

[13] = Cellular Toxicity (caspase-3) Jurkat (AID 655); settings: Jurkat caspase-3 activation, luminescence; series mostly up to 92.2 µM;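 also: cells exposed to compound for 16 h at 37 °C before reading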; also: potency is read from the fitted curve at half-maximal effect
Outline: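 5000 Jurkat cells/well; compound 16 hr, 37 °C; Caspase-Glo 3/7 added, 20 min RT; luminescence read. Norm: DMSO = 0%, tamoxifen 100 uM = 100%. AC50, Hill model.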

[14] = Cellular Toxicity (caspase-3) HUV-EC-C (AID 656); settings: HUV-EC-C cells, caspase-3 activation (apoptosis), vehicle = 0, 100 µM tamoxifen = 100%; series mostly up to 92.2 µM
Outline: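 qHTS; HUV-EC-C, 1000 cells/well; 5 hr settle, 16 hr cmpd, 37°C; Caspase-Glo 3/7, 20 min RT; luminescence. Norm: DMSO = 0%, tamoxifen 100 uM = 100%. Hill-fit AC50.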

[15] = Cellular Toxicity (caspase-3) BJ (AID 658); settings: BJ fibroblasts, luminescence, normalized: DMSO 0%, staurosporine 100%; series mostly up to 91.7 µM;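 also: 0% = DMSO basal and 100% = 10 µM staurosporine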
Outline: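 Readout: Caspase-Glo 3/7 luminescence increase in BJ cells after 16 hr treatment at 37 °C. Staurosporine and tamoxifen served as positive controls; AC50 values came from Hill modelling of data normalized to DMSO and 10 uM staurosporine.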

[16] = Cellular Toxicity (caspase-3) MRC-5 (AID 659); settings: MRC-5 cells, luminescence; Potency: caspase-3 activation; series mostly up to 91.7 µM;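 also: cells exposed to compound for 16 h at 37 °C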; also: potency is read from the fitted curve at half-maximal effect;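 as to caspase-3 activation: 0% = DMSO basal and 100% = 10 µM staurosporine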
Outline: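 Concentration-dependent caspase 3/7 activation is measured in human normal lung fibroblasts (MRC-5) following 16-hour treatment. AC50 values come from standard Hill-equation modeling of luminescence normalized to DMSO and 10 uM staurosporine.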

[17] = Cellular Toxicity (caspase-3) Mesangial (AID 660); settings: mesangial cells, normalized: DMSO 0%, 100 µM tamoxifen 100%; series mostly up to 91.7 µM;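 also: combined caspase 3 and 7 activity read by Caspase-Glo luminescence; cells exposed to compound for 16 h before the caspase read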
Outline: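 Concentration-response qHTS: compound-induced rise in caspase 3/7 luminescence in human mesangial cells after 16 h, normalized to DMSO and 100 uM tamoxifen controls.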

[18] = Cellular Toxicity (caspase-3) SK-N-SH (AID 661); settings: SK-N-SH caspase-3 activation, qHTS; series mostly up to 91.7 µM; also: potency is read from the fitted curve at half-maximal effect;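 as to caspase-3 activation: 0% = DMSO basal and 100% = 10 µM staurosporine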
Outline: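 Caspase 3/7 activation is measured as a luminescence increase from aminoluciferin released by substrate cleavage in SK-N-SH cells after 16 hr compound treatment; values are AC50 from concentration-response curves.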

[19] = Cellular Toxicity (caspase-3) H-4-II-E (AID 663); settings: H-4-II-E rat hepatoma; Potency: caspase-3 activation; series mostly up to 92.2 µM; also: potency is read from the fitted curve at half-maximal effect;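 as to caspase-3 activation: cells exposed to compound for 16 hr before readout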
Outline: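 Apoptosis induction is scored as increased luminescence from caspase 3/7 substrate cleavage in rat hepatoma H-4-II-E cells exposed to compound for 16 hr. Activity is scaled between DMSO and 100 uM tamoxifen.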

[20] = Cell Viability - H-4-II-E (AID 543); settings: H-4-II-E rat hepatoma viability; series mostly up to 92.2 µM;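 also: potency is read from the fitted curve at half-maximal effect; cells exposed to compound for 40 hours; nearly all actives have a fitted effect of over 35% in size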
Outline: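 Here, cytotoxicity is measured in the rat hepatoma line H-4-II-E as loss of intracellular ATP after 40 hr compound treatment, detected by luciferase luminescence.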

Chain of 3',5'-cyclic-AMP phosphodiesterase 4B (Homo sapiens) (Q07343 whole entry, looked up): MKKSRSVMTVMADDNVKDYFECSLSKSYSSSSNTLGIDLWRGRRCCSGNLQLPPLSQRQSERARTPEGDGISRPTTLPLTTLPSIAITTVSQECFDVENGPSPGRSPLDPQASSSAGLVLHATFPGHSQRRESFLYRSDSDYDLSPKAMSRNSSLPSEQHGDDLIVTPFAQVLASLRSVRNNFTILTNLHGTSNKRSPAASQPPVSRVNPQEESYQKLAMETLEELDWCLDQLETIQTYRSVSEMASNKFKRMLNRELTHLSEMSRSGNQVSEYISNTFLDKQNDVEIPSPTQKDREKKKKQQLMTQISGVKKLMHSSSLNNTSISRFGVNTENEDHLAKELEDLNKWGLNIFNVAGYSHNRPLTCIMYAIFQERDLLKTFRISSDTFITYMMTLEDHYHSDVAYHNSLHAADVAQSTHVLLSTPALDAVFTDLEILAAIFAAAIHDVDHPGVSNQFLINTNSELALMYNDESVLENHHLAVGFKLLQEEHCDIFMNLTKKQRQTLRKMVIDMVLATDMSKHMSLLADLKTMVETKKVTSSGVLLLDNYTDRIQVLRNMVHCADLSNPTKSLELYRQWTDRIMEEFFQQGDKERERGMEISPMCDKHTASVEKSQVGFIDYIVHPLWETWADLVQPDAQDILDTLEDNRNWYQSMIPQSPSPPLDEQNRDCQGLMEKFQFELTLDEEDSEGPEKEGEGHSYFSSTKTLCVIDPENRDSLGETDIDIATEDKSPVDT
Chain of Glucocorticoid receptor (Homo sapiens) (P04150 whole entry, looked up, the tested form may be a part): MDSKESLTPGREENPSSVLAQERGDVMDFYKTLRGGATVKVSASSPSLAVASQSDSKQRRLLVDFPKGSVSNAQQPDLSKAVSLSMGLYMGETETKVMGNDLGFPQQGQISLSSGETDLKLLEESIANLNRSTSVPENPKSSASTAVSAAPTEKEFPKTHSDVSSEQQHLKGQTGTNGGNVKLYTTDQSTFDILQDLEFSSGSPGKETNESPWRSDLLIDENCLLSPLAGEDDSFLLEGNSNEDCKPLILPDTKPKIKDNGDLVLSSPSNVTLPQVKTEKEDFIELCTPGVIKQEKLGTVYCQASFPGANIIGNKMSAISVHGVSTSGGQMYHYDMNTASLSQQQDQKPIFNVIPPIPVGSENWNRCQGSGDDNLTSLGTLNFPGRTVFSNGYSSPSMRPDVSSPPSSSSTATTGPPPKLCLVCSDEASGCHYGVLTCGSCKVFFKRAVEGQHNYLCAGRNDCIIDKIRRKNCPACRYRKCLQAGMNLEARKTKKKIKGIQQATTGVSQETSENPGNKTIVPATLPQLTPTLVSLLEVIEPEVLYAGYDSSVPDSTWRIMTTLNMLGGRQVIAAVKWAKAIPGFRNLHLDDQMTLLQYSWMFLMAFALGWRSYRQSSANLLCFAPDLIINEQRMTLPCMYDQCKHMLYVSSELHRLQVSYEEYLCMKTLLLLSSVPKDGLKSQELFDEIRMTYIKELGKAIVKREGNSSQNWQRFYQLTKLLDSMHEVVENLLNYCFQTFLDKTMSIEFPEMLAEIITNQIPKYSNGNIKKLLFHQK

CC(C)N=C(N)/N=C(\N)Nc1ccc(Cl)cc1
inactive: activity, negative = inhibition ([1]; at 17.2 µM (top of the series)) -2.15% | Potency [2] > 20.6 µM | Potency [3] > 20.6 µM | outcome [4]

C[C@@H](CN(C)C)CN1c2ccccc2Sc2ccccc21
inactive: activity, negative = inhibition ([1]; at 17.2 µM (top of the series)) -7.27% | Potency [2] > 20.6 µM | Potency [3] > 20.6 µM | outcome [5] | outcome [4]

CCN(CC)C(=O)N1CCN(C)CC1
inactive: activity, negative = inhibition ([1]; at 17.2 µM (top of the series)) 3.22% | Potency [2] > 20.6 µM | Potency [3] > 20.6 µM | outcome [5] | outcome [4]

Cc1c(N(C)CS(=O)(=O)O)c(=O)n(-c2ccccc2)n1C
inactive: activity, negative = inhibition ([1]; at 17.2 µM (top of the series)) -1.51% | Potency [2] > 20.6 µM | Potency [3] > 20.6 µM | outcome [4]

CN(C)CCCOc1nn(Cc2ccccc2)c2ccccc12
inactive: activity, negative = inhibition ([1]; at 17.2 µM (top of the series)) -8.78% | Potency [2] > 20.6 µM | Potency [3] > 20.6 µM | outcome [5]

CCOc1ccc(Cc2nccc3cc(OCC)c(OCC)cc23)cc1OCC
inactive: activity, negative = inhibition ([1]; at 17.2 µM (top of the series)) -1.62% | Potency [2] > 20.6 µM | Potency [3] > 20.6 µM | outcome [5]

CC(C)COC(=O)OCN1C(=O)CN(CCN2CC(=O)N(COC(=O)OCC(C)C)C(=O)C2)CC1=O
inactive: activity, negative = inhibition ([1]; at 38 µM (top of the series)) -1.3% | Potency [2] > 46 µM | Potency [3] > 46 µM | outcome [5] | outcome [4]

C=C(CC)C(=O)c1ccc(OCC(=O)O)c(Cl)c1Cl
active: activity change, negative = cytotoxicity [6] -112% | activity change, negative = cytotoxicity [7] -86.1% | viability change, negative = cytotoxic [9] -99.4% | activity change, negative = cytotoxicity [10] -86.3%
inactive: activity, negative = inhibition ([1]; at 17.2 µM (top of the series)) -17.9% | Potency [2] > 20.6 µM | Potency [3] > 20.6 µM | Potency [8] | activity change, negative = cytotoxicity [11] -21.9% | outcome [4] | Potency [12] | Potency [13] | outcome [14] | outcome [15] | Potency [16] | outcome [17] | Potency [18] | Potency [19]

NCCc1ccn[nH]1
inactive: activity, negative = inhibition ([1]; at 17.2 µM (top of the series)) 4.55% | Potency [2] > 20.6 µM | Potency [3] > 20.6 µM | outcome [4]

CCCCOc1ccc(C(=O)CCN2CCCCC2)cc1
inactive: activity, negative = inhibition ([1]; at 17.2 µM (top of the series)) -25% and -28.6% | Potency [2] > 20.6 µM | Potency [3] > 20.6 µM | outcome [5]

C[C@@H]1C(=O)NC2=Nc3cccc(Cl)c3CN21
inactive: activity, negative = inhibition ([1]; at 38 µM (top of the series)) -15.9% | Potency [2] > 46 µM | Potency [3] > 46 µM | outcome [4]

Nc1nc2ncc(CNc3ccc(C(=O)N[C@@H](CCC(=O)O)C(=O)O)cc3)nc2c(=O)[nH]1
inactive: activity, negative = inhibition ([1]; at 17.2 µM (top of the series)) 1.24% | Potency [2] > 20.6 µM | Potency [3] > 20.6 µM | outcome [4]

CC(C)(Oc1ccc(Cl)cc1)C(=O)O
inactive: activity, negative = inhibition ([1]; at 17.2 µM (top of the series)) -4.02% | Potency [2] > 20.6 µM and > 46 µM | Potency [3] > 20.6 µM and > 46 µM | outcome [4]

C[C@H](O)C(=O)Nc1c(I)c(C(=O)NC(CO)CO)c(I)c(C(=O)NC(CO)CO)c1I
inactive: activity, negative = inhibition ([1]; at 17.2 µM (top of the series)) -2.21% | Potency [2] > 20.6 µM | Potency [3] > 20.6 µM | outcome [5] | outcome [4]

NC(=NCCCCCCN=C(N)/N=C(\N)Nc1ccc(Cl)cc1)/N=C(\N)Nc1ccc(Cl)cc1
inactive: activity, negative = inhibition ([1]; at 17.2 µM (top of the series)) -5.46% | Potency [2] > 20.6 µM | Potency [3] > 20.6 µM | outcome [4] | Potency [12] | Potency [13] | outcome [14] | outcome [15] | Potency [16] | outcome [17] | Potency [18] | Potency [19]
active: Potency [6] 31.6 µM | Potency [7] 31.6 µM | Potency [8] 39.8 µM | Potency [20] 31.6 µM | activity change, negative = cytotoxicity [10] -102% | Potency [11] 31.6 µM

O=C(OCCOCCO)c1ccccc1Nc1cccc(C(F)(F)F)c1
inactive: activity, negative = inhibition ([1]; at 17.2 µM (top of the series)) -10.5% | Potency [2] > 20.6 µM | Potency [3] > 20.6 µM | outcome [4]

COc1cccc2c1C(=O)c1c(O)c3c(c(O)c1C2=O)C[C@@](O)(C(C)=O)C[C@@H]3O[C@H]1C[C@H](N)[C@H](O)[C@H](C)O1
inactive: Potency [2] > 46 µM and > 20.6 µM | Potency [3] > 46 µM | outcome [4] | outcome [14]
active: activity, negative = inhibition ([1]; at 17.2 µM (top of the series)) -103% | Potency [6] 0.251 µM | Potency [20] 3.16 µM | Potency [9] 0.00794 µM | Potency [10] 3.98 µM | Potency [13] 0.00501 µM | Potency [16] 31.6 µM | Potency [18] 0.126 µM | Potency [19] 12.6 µM

CCn1cc(C(=O)O)c(=O)c2cnc(N3CCCC3)nc21
inactive: activity, negative = inhibition ([1]; at 17.2 µM (top of the series)) 2.28% | Potency [2] > 20.6 µM | Potency [3] > 20.6 µM | outcome [4]
